# From the supplement of paper PMC8728848
# Shown is part of a subset that was picked to be rich in the strongest signals.
# Assays:
# Test in all cases: glycan array binding signal (z-score within array); higher = stronger binding
# Settings in all cases: glycan notation: IUPAC condensed, linker removed
# [1] = target: Fuc(a1-2)Gal(b1-3)GalNAc(a1-3)[Fuc(a1-2)]Gal(b1-4)GlcNAc
# In short: (§1)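 Arrays were curated from the Consortium for Functional Glycomics database, 3228 in total, and kept only where the protein sequence was available. Binding is expressed as a within-array Z-score. This score was averaged across arrays of the same protein sequence at different concentrations or buffers and across linkers, and negative values can be read as non-binding.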
# [2] = target: Fuc(a1-2)Gal(b1-3)GlcNAc(b1-3)[Neu5Ac(a2-6)Gal(b1-4)GlcNAc(b1-6)]Gal(b1-4)Glc
# In short: as §1
# [3] = target: Fuc(a1-2)[Gal(a1-3)]Gal(b1-3)GlcNAc
# In short: as §1
# [4] = target: Fuc(a1-2)[Gal(a1-3)]Gal(b1-3)GlcNAc(b1-3)GalNAc
# In short: as §1
# [5] = target: Fuc(a1-2)[Gal(a1-3)]Gal(b1-4)GlcNAc(b1-3)[Fuc(a1-2)[Gal(a1-3)]Gal(b1-4)GlcNAc(b1-6)]GalNAc
# In short: as §1
# [6] = target: Fuc(a1-2)[GalNAc(a1-3)]Gal(b1-3)GlcNAc
# In short: as §1
# [7] = target: Fuc(a1-2)[GalNAc(b1-3)]Gal
# In short: as §1
# [8] = target: Fuc(a1-3)[Gal(b1-4)]Glc6S
# In short: as §1
# [9] = target: Gal(a1-3)Gal
# In short: as §1
# [10] = target: Gal(a1-4)Gal(b1-4)GlcNAc(b1-2)Man(a1-3)[Gal(a1-4)Gal(b1-4)GlcNAc(b1-2)Man(a1-6)]Man(b1-4)GlcNAc(b1-4)GlcNAc
# In short: as §1
# [11] = target: Gal(b1-2)Gal
# In short: as §1
# [12] = target: Gal(b1-3)GalNAc(b1-3)Gal(a1-4)Gal(b1-4)Glc
# In short: as §1
# [13] = target: Gal(b1-3)GalNAc(b1-4)[Neu5Ac(a2-3)]Gal(b1-4)Glc
# In short: as §1
# [14] = target: Gal(b1-3)GlcNAc(b1-6)Gal(b1-4)GlcNAc
# In short: as §1
# [15] = target: Gal(b1-3)[Fuc(a1-4)]GlcNAc(b1-3)Gal(b1-4)[Fuc(a1-3)]GlcNAc
# In short: as §1
# [16] = target: Gal(b1-4)GlcNAc(b1-2)Man(a1-3)[Gal(b1-4)GlcNAc(b1-2)Man(a1-6)]Man(b1-4)GlcNAc(b1-4)[Fuc(a1-6)]GlcNAc
# In short: as §1
# [17] = target: Gal(b1-4)GlcNAc(b1-2)[Gal(b1-4)GlcNAc(b1-4)]Man(a1-3)[GlcNAc(b1-4)][Gal(b1-4)GlcNAc(b1-2)Man(a1-6)]Man(b1-4)GlcNAc(b1-4)GlcNAc
# In short: as §1
# [18] = target: Gal(b1-4)GlcNAc(b1-3)Gal(b1-4)GlcNAc(b1-3)Gal(b1-4)GlcNAc(b1-2)Man(a1-3)[Gal(b1-4)GlcNAc(b1-3)Gal(b1-4)GlcNAc(b1-3)Gal(b1-4)GlcNAc(b1-2)Man(a1-6)]Man(b1-4)GlcNAc(b1-4)[Fuc(a1-6)]GlcNAc
# In short: as §1
# [19] = target: Gal(b1-4)GlcNAc(b1-6)[Gal(b1-4)GlcNAc(b1-3)]GalNAc
# In short: as §1
# [20] = target: Gal3S(b1-3)GalNAc
# In short: as §1
# [21] = target: Gal4S6S(b1-4)GlcNAc
# In short: as §1
# [22] = target: GlcNAc(a1-4)Gal(b1-4)GlcNAc(b1-3)Gal(b1-4)GlcNAc
# In short: as §1
# [23] = target: GlcNAc(b1-3)Gal(b1-4)GlcNAc(b1-2)[GlcNAc(b1-3)Gal(b1-4)GlcNAc(b1-6)]Man(a1-6)[GlcNAc(b1-3)Gal(b1-4)GlcNAc(b1-2)Man(a1-3)]Man(b1-4)GlcNAc(b1-4)GlcNAc
# In short: as §1
# [24] = target: GlcNAc(b1-3)Gal(b1-4)GlcNAc(b1-3)Gal(b1-4)GlcNAc(b1-2)Man(a1-3)[GlcNAc(b1-3)Gal(b1-4)GlcNAc(b1-3)Gal(b1-4)GlcNAc(b1-2)Man(a1-6)]Man(b1-4)GlcNAc(b1-4)GlcNAc
# In short: as §1
# [25] = target: GlcNAc(b1-3)Gal(b1-4)GlcNAc(b1-3)Gal(b1-4)GlcNAc(b1-2)Man(a1-3)[GlcNAc(b1-3)Gal(b1-4)GlcNAc(b1-3)Gal(b1-4)GlcNAc(b1-2)Man(a1-6)]Man(b1-4)GlcNAc(b1-4)[Fuc(a1-6)]GlcNAc
# In short: as §1
# [26] = target: GlcNAc(b1-3)Gal(b1-4)GlcNAc(b1-3)Gal(b1-4)GlcNAc(b1-2)[GlcNAc(b1-3)Gal(b1-4)GlcNAc(b1-3)Gal(b1-4)GlcNAc(b1-6)]Man(a1-6)[GlcNAc(b1-3)Gal(b1-4)GlcNAc(b1-3)Gal(b1-4)GlcNAc(b1-2)Man(a1-3)]Man(b1-4)GlcNAc(b1-4)[Fuc(a1-6)]GlcNAc
# In short: as §1
# [27] = target: GlcNAc(b1-3)Gal(b1-4)GlcNAc(b1-3)Gal(b1-4)GlcNAc(b1-3)Gal(b1-4)GlcNAc(b1-2)Man(a1-3)[GlcNAc(b1-3)Gal(b1-4)GlcNAc(b1-3)Gal(b1-4)GlcNAc(b1-3)Gal(b1-4)GlcNAc(b1-2)Man(a1-6)]Man(b1-4)GlcNAc(b1-4)GlcNAc
# In short: as §1
# [28] = target: GlcNAc(b1-3)Gal(b1-4)GlcNAc(b1-3)Gal(b1-4)GlcNAc(b1-3)Gal(b1-4)GlcNAc(b1-2)Man(a1-3)[GlcNAc(b1-3)Gal(b1-4)GlcNAc(b1-3)Gal(b1-4)GlcNAc(b1-3)Gal(b1-4)GlcNAc(b1-2)Man(a1-6)]Man(b1-4)GlcNAc(b1-4)[Fuc(a1-6)]GlcNAc
# In short: as §1
# [29] = target: GlcNAc(b1-3)Gal(b1-4)GlcNAc(b1-3)Gal(b1-4)GlcNAc(b1-3)Gal(b1-4)GlcNAc(b1-2)[GlcNAc(b1-3)Gal(b1-4)GlcNAc(b1-3)Gal(b1-4)GlcNAc(b1-3)Gal(b1-4)GlcNAc(b1-6)]Man(a1-6)[GlcNAc(b1-3)Gal(b1-4)GlcNAc(b1-3)Gal(b1-4)GlcNAc(b1-3)Gal(b1-4)GlcNAc(b1-2)Man(a1-3)]Man(b1-4)GlcNAc(b1-4)[Fuc(a1-6)]GlcNAc
# In short: as §1
# [30] = target: GlcNAc(b1-3)Gal(b1-4)GlcNAc(b1-3)Gal(b1-4)GlcNAc(b1-3)Gal(b1-4)GlcNAc(b1-3)Gal(b1-4)GlcNAc(b1-2)Man(a1-3)[GlcNAc(b1-3)Gal(b1-4)GlcNAc(b1-3)Gal(b1-4)GlcNAc(b1-3)Gal(b1-4)GlcNAc(b1-3)Gal(b1-4)GlcNAc(b1-2)Man(a1-6)]Man(b1-4)GlcNAc(b1-4)GlcNAc
# In short: as §1
binder,measurement,setting,value
Di AAL2 (Agrocybe aegerita) (protein) MTSNVITQDLPIPVASRGFADIVGFGLDGVVIGRNAVNLQPFLAVKNFAQNAGGWLTTKHVRLIADTTGTGKGDIVGFGNAGVYVSVNNGKNTFADPPKMVIANFGYDAGGWRVEKHLRYLADIRKIGRADIIGFGEKGVLVSRNNGGLNFGPATLVLKDFGYDAGGWRLDRHLRFLADVTGNGHLDIVGFGDKHVFISRNNGDGTFAPAKSVIDNFCIDAGGWKIGDHPRFVADLTGDGTADIIGCGKAGCWVALNNGGGVFGQVKLVINDFGTDKGWQAAKHPRFIADLTGNGRGDVVGFGNAGVYVALNNGDGTFQSAKLVLKDFGVQQGWTVSKHRRFVVDLTGDGCADIIGFGEKETLVSYNDGKGNFGPVKALTNDFSFSGGKWAPETTVCWMANLDSSRHPAPAPMTSNVITQDLPIPVASRGFADIVGFGLDGVVIGRNAVNLQPFLAVKNFAQNAGGWLTTKHVRLIADTTGTGKGDIVGFGNAGVYVSVNNGKNTFADPPKMVIANFGYDAGGWRVEKHLRYLADIRKIGRADIIGFGEKGVLVSRNNGGLNFGPATLVLKDFGYDAGGWRLDRHLRFLADVTGNGHLDIVGFGDKHVFISRNNGDGTFAPAKSVIDNFCIDAGGWKIGDHPRFVADLTGDGTADIIGCGKAGCWVALNNGGGVFGQVKLVINDFGTDKGWQAAKHPRFIADLTGNGRGDVVGFGNAGVYVALNNGDGTFQSAKLVLKDFGVQQGWTVSKHRRFVVDLTGDGCADIIGFGEKETLVSYNDGKGNFGPVKALTNDFSFSGGKWAPETTVCWMANLDSSRH,glycan array binding signal (z-score),[1],-0.31
same,glycan array binding signal (z-score),[2],-0.337
same,glycan array binding signal (z-score),[3],-0.338
same,glycan array binding signal (z-score),[4],-0.312
same,glycan array binding signal (z-score),[5],-0.292
same,glycan array binding signal (z-score),[6],-0.172
same,glycan array binding signal (z-score),[7],-0.337
same,glycan array binding signal (z-score),[8],-0.322
same,glycan array binding signal (z-score),[9],-0.332
same,glycan array binding signal (z-score),[10],5.32
same,glycan array binding signal (z-score),[11],-0.333
same,glycan array binding signal (z-score),[12],-0.331
same,glycan array binding signal (z-score),[13],-0.314
same,glycan array binding signal (z-score),[14],-0.333
same,glycan array binding signal (z-score),[15],-0.331
same,glycan array binding signal (z-score),[16],-0.343
same,glycan array binding signal (z-score),[17],-0.313
same,glycan array binding signal (z-score),[18],-0.209
same,glycan array binding signal (z-score),[19],-0.313
same,glycan array binding signal (z-score),[20],-0.334
same,glycan array binding signal (z-score),[21],-0.338
same,glycan array binding signal (z-score),[22],2.68
same,glycan array binding signal (z-score),[23],5.83
same,glycan array binding signal (z-score),[24],3.47
same,glycan array binding signal (z-score),[25],3.72
same,glycan array binding signal (z-score),[26],5.12
same,glycan array binding signal (z-score),[27],5.42
same,glycan array binding signal (z-score),[28],4.23
same,glycan array binding signal (z-score),[29],5.39
same,glycan array binding signal (z-score),[30],5.42
